# Experimental data taken from PubChem BioAssay AID1159583 (ICCB-Longwood Screening Facility, Harvard Medical School, 2016).
# Several values for one entry are separate records, joined by “and”; a condition that tells them apart may be missing. Identical values can stand only once. The campaign covered roughly 300,000 compounds. About 310 (0.1%) were called active. Cut-off read from the data, not from the text of the source: active = fluorescence inhibition mostly above about 23% (no sharp cut-off); inactive = mostly below about 17%. What follows is part of a selection rich in actives, with near analogues and random picks from the rest.
# Assay: hypoxia reporter signal reduction in M. tuberculosis – fluorescence, absorbance growth readout, primary screen (AID 1159583)
# Details: M. tuberculosis hypoxia-regulated fluorescent reporter, stronger effect = higher value, concentration not given here; growth inhibition: measured here: M. tuberculosis growth (absorbance)
SMILES,fluorescence inhibition,growth inhibition
Cc1ccc(C=NNC(=O)CCCOc2ccc(Cl)cc2Cl)cc1[N+](=O)[O-],1.7% (inactive),5.81%
CCOc1ccc2c(c1)C(c1ccc(C)cc1)=NNC(c1ccc(C)cc1)=N2,21.9% (inactive),10.8%
C=CCNC(=S)N=c1sccn1C,6.54% (inactive),-7.89%
COc1ccc2ccccc2c1C=NNC(=O)c1cccc(Br)c1,6.25% (inactive),6.52%
CC(C)C(=NNC(=O)Nc1ccccc1)c1ccccc1,3.82% (inactive),6.86%
COC(=O)C1=C(C)N(Cc2ccccc2)C(=NCc2ccco2)NC1c1cccc(F)c1 (stereo unspecified),-3.36% (inactive),4.01%
CC(C)c1ccc(C=NNC(=O)c2cc(-c3cccc([N+](=O)[O-])c3)n[nH]2)cc1,16.3% (inactive),1.5%
CCCN(CCC)Cc1c(C(=O)NN=Cc2c[nH]c3ccccc23)nnn1-c1nonc1N,-3.6% (inactive),2.65%
COC(=O)c1ccc(C=NNC(=O)c2ccc3nc[nH]c3c2)cc1,3.23% (inactive),-1.77%
O=C(O)c1cccc2c1-c1ccccc1C2=NNc1ccccc1,1.02% (inactive),-10.1%
O=C(Cc1n[nH]c(=O)[nH]c1=O)NN=CCCc1ccccc1,11.1% (inactive),4.96%
CCn1c(SCC(=O)NN=C(C)c2ccco2)nnc1-c1ccccc1,-6.87% (inactive),-5.95%
Cn1cc([N+](=O)[O-])c(C(=O)NN=Cc2ccc([N+](=O)[O-])cc2)n1,-5.59% (inactive),5.33%
COC(=O)[C@]1(Cc2ccccc2)NC(c2ccc(-c3cccc(Cl)c3)c(OC)c2)C2C(=O)N(C)C(=O)C21 (stereo partly specified),1.8% (inactive),8.95%
C[C@@]12CCC=CC1C(c1ccc(C(F)(F)F)cc1)N(Cc1ccccc1)C2=O (stereo partly specified),11.1% (inactive),10.9%
CCOc1c2ccc(C(=O)NC(C)C3CCCCC3)cc2nn1CCOC (stereo unspecified),1.7% (inactive),7.24%
Cc1ccc(F)c(C2C3C=CCC[C@@]3(C)C(=O)N2Cc2ccccc2)c1 (stereo partly specified),0.237% (inactive),4.91%
COc1ccc(N(CC(=O)NN=C(C)c2cccs2)S(=O)(=O)c2ccccc2)cc1Cl,-6% (inactive),-2.78%
CC(C)(C)OC(=O)CC1CC=CCC(CC(=O)NC(CO)Cc2ccccc2)C(=O)NC(C(C)(C)C)COC1=O (stereo unspecified),0.171% (inactive) and 3.19% (inactive),4.91% and 7.16%
Cc1cc(C)nc(N=C(N)C2=C(O)CC(C)(C)CC2=O)n1,8.68% (inactive),10.4%
COc1ccc(NC(=O)COC(=O)CON=C(C)c2ccc3c(c2)OCO3)cc1S(N)(=O)=O,-7.57% (inactive),-2.6%

SMILES,fluorescence inhibition,growth inhibition
CC1CN=C(Nc2ccccc2)N1CCCC1CCCCC1 (stereo unspecified),7.1% (inactive),4.93%
O=C(CN1CCN(Cc2ccc(Cl)cc2)CC1)NN=Cc1cccs1,6.55% (inactive),-3.12%
Cc1ccc(S(=O)(=O)N(C)CC(=O)NN=Cc2ccc(C)o2)cc1,-4.3% (inactive),1.08%
CC(CC(=O)Nc1ccc(Cl)cc1Cl)=NNC(=O)C(=O)N1CCCC1,11% (inactive),5.91%
CN1C(=O)C(=NOC(=O)c2ccccc2Cl)c2ccccc21,12.3% (inactive),3.63%
Cc1ccsc1/C=C1\SC(N2CCOCC2)=NC1=O,59.8% (active),35.7%
O=C(NN=Cc1ccncc1)c1cc2c(ccc3ccccc32)o1,-1.63% (inactive),10.4%
COc1cccc(C(=O)NN=C(c2ccccc2)c2ccccn2)c1,5% (inactive),11%
CC(=NNC(=O)c1cc(-c2ccc(Cl)s2)[nH]n1)c1ccco1,0.382% (inactive),4.98%
Oc1ccccc1C=NNc1cccc2cccnc12,2.03% (inactive),5%
O=C1C2CC3C=CC2(O3)C2OCCCN12 (stereo unspecified),8.99% (inactive),11.9%
Cc1cc(C=NNC(N)=S)c(C)n1-c1ccc(Cl)cc1,79.4%,
CCOc1cc(C=NNC(=O)CSc2nnc(C)s2)ccc1OCc1ccccc1Cl,-1.48% (inactive),-4.08%
Cc1c(C=NNC(=O)c2ccc(F)cc2)cnn1C,2.95% (inactive),1.5%
O=C(NN=CC1CC2CCC1C2)C1CC1 (stereo unspecified),-1.06% (inactive),-3.88%
O=C(C1=CC(c2csc3ccccc23)CC(OCc2ccc(CO)cc2)O1)N1CCCCCCC1 (stereo unspecified),5.62% (inactive),15.1%
COc1ccc(C2OCC3OC(O)C(NC(C)=O)C(O)C3O2)cc1 (stereo unspecified),4.65% (inactive),11.9%
C=CCNC(=S)NN=Cc1ccc(-c2cc(Cl)ccc2Cl)o1,6.01% (inactive),7.37%
CCC(C)CCN1C(Nc2ccccc2)=NCC1CC(C)C (stereo unspecified),2.94% (inactive),9.85%
CN(C)c1ccc(C=NNC(=O)c2nonc2N)cc1[N+](=O)[O-],2.61% (inactive),-5.42%
CCC(=NNC(=O)CSCc1ccccc1Br)c1ccc2c(c1)OCCO2,0.753% (inactive),1.89%

SMILES,fluorescence inhibition,growth inhibition
COCCCNC(=S)NN=Cc1ccc(N(C)C)cc1,11.6% (inactive),2.41%
CC(=NNC(=S)Nc1ccccc1)c1ccc2c(c1)OCO2,4.36% (inactive),-7.15%
COc1ccc(Cl)cc1NC(=O)CC(C)=NNC(=O)COc1ccc(C)cc1,13.3% (inactive),3.14%
N#CC(=NNc1cccc(F)c1)C(=O)C1CC1,0.893% (inactive),-0.741%
CC(Cc1ccccc1)=NNC(=O)CNC(=O)c1cccc(Br)c1,-10% (inactive),-2.78%
Cc1nn(-c2ccccc2)c(Cl)c1C=NNC(=O)c1cccc(S(=O)(=O)N2CCCC2)c1,10.2% (inactive),5.33%
CC(NCCN1CCOCC1)=C(C#N)C(N)=O,7.39% (inactive),4.01%
COC(=O)c1ccc(C=NN2C(C)CCCC2C)cc1 (stereo unspecified),12.1% (inactive),0.227%
Cc1cc(C(=O)NN=Cc2ccc3ccccc3c2)n[nH]1,7.06% (inactive),-3.88%
CC(=O)Nc1ccc(S(=O)(=O)NN=Cc2ccc(C)o2)cc1,7% (inactive),-2.42%
Cc1ccc(C=NNC(=O)CSc2nc3ccccc3n2C)s1,13.6% (inactive),0.932%
CCOc1ccc(-c2nnc3ccc(SC)nn23)cc1,4.55% (inactive),1.4%
CC1(C)CC(=O)CC(=NNC(=O)C2CC2c2ccccc2)C1 (stereo unspecified),-1.34% (inactive),15.1%
Cc1ccccc1CN1C(=O)C(C)SC1=NN=Cc1ccco1 (stereo unspecified),7.25% (inactive),1.63%
O=C1CCCC1=c1sc(=Cc2cccnc2)c(=O)n1-c1ccccc1,9.8% (inactive),5.53%
O=C(Cc1cc(=O)[nH][nH]1)NN=Cc1ccccc1Cl,-6.7% (inactive),3.17%
COCc1c(Br)c(C)nc(OCC(=O)NN=Cc2ccc(C)o2)c1C#N,18.1% (inactive),8.53%
[O-]C1=N[N+](=Cc2ccc(Cl)cc2)CC1,9.03% (inactive),2.77%
COc1cccc(C2Oc3ccc(Br)cc3C(=O)C2OC(=O)NC2CCCC2)c1 (stereo unspecified),2.63% (inactive),0.422%
O=C(NN=Cc1cccc2nccnc12)c1ccncc1,93.3%,
CC(=NNC(=O)C(=O)Nc1ccc(C)c(Cl)c1)c1ccncc1,9.7% (inactive),2.87%

SMILES,fluorescence inhibition,growth inhibition
CC(=NNC(=O)c1ccc(CSc2nncn2C)cc1)c1ccc(Cl)cc1,-0.114% (inactive),4.72%
CN1CCSC1=CC=C1C(=O)N(C)C(=S)N1C,41.3% (active),10.5%
O=C(NN=Cc1c[nH]c2ccccc12)c1cc2ccccc2o1,0.899% (inactive),8.76%
CC(C)c1ccc(NC(=O)NC2CCCCC2)cc1,20.8% (active),53%
C=C1CCN(C(C(=O)NCc2ccc(OC)cc2)C(C)C)S(=O)(=O)c2ccccc21 (stereo unspecified),1.86% (inactive),4.01%
Cc1cccc(C(=O)NN=C2SCC(=O)N2Cc2ccccc2)c1,-0.985% (inactive),-2.16%
Cc1ccc(C2C3C(=O)N(C)C(=O)C3[C@]3(C)C(=O)N(CC4CC4)CC(=O)N23)o1 (stereo partly specified),3.26% (inactive),-2.47%
CCc1ccc(/C=C2\SC(N3CCOCC3)=NC2=O)cc1,-2.06% (inactive),6.4%
CCOC(=O)NN=CC=Cc1ccco1,5.07% (inactive),6.05%
N#CC(=Cc1ccc(O)c(O)c1)C(=O)c1ccc(O)c(O)c1,-0.458% (inactive),-7.09%
O=C1/C(=C\c2cccnc2)CN(Cc2ccccc2)C/C1=C\c1cccnc1,53.7% (active),35.7%
O=C(Cc1cccs1)NN=C/C=C/c1ccco1,8.6% (inactive),14.2%
CCCCCC=CC1=CC(=O)CC(c2ccc(Cl)cc2)C1 (stereo unspecified),-0.281% (inactive),11.6%
COc1ccc(C(N)=NOC(=O)c2cccc([N+](=O)[O-])c2)cc1,2.69% (inactive),7.49%
CCN1C(=O)C(CC(=O)Nc2ccccc2)SC1=Nc1ccccn1 (stereo unspecified),0.176% (inactive),4.92%
O=C(CC(=O)NC1CCCCC1)NN=Cc1ccccc1Cl,2.92% (inactive),1.5%
Cc1cc(C)cc(NC(=O)NC2CCCCCCC2)c1,95.8%,
Oc1cccc(C=NNc2ncnc3c2ncn3Cc2ccccc2)c1,12.7% (inactive),4.03%
NC(Cc1cccc2ccccc12)=NOC(=O)Cc1cccs1,2.6% (inactive),4.27%
